Screening results from PubChem BioAssay.
A selection: hits, their analogues and other compounds. The true share with any hit is near 3.5%.
TEAD-YAP block: TEAD-YAP interaction inhibition, primary screen, TEAD-YAP interaction inhibitor project, luminescence, HEK-TIYL cells; inhibition, % at 9.12 µM; 640,000 tested, 1.4% active; AID 1259422, 2018; TEAD-Gal4/YAP UAS-luciferase luminescence; in the data active = inhibition above about 32%;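 note: 0% = median of test compound wells and 100% = reference inhibitor wells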
MITF inh: MITF inhibitors, primary screen, biochemical, AlphaScreen, human; Microphthalmia-associated transcription factor (Homo sapiens), O75030; inhibition, % at 2.6 µM; AlphaScreen MITF homodimerization, bead proximity signal; 650,000 tested, 0.91% active; in the data active = inhibition above about 50%;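 note: 0% = vehicle wells with protein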
GPR151 ag: activators of human GPR151, primary screen, cell-based, PathHunter beta-arrestin, luminescence; G-protein coupled receptor 151 (Homo sapiens), Q8TDV0; AID 1508602, 2020; 650,000 tested, 1% active; PathHunter beta-arrestin GPR151 cells; activation, % at 11.2 µM; in the data active = activation above about 4.9%;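 note: 0% = median of compound wells and 100% = cells with positive control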
FBW7 act: FBW7 E3 ligase activators, primary screen, biochemical, AlphaScreen, human; F-box/WD repeat-containing protein 7 (Homo sapiens), Q969H0; 650,000 tested, 0.13% active; AlphaScreen FBW7–phospho-cyclin E peptide binding, activator screen; AID 1259310, 2017; normalized activity (activation), % at 26.1 µM; in the data active = normalized activity above about 1.9%;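 note: purified mutant Fbw7 with reduced substrate affinity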
Target sequence (Q969H0 whole entry, looked up): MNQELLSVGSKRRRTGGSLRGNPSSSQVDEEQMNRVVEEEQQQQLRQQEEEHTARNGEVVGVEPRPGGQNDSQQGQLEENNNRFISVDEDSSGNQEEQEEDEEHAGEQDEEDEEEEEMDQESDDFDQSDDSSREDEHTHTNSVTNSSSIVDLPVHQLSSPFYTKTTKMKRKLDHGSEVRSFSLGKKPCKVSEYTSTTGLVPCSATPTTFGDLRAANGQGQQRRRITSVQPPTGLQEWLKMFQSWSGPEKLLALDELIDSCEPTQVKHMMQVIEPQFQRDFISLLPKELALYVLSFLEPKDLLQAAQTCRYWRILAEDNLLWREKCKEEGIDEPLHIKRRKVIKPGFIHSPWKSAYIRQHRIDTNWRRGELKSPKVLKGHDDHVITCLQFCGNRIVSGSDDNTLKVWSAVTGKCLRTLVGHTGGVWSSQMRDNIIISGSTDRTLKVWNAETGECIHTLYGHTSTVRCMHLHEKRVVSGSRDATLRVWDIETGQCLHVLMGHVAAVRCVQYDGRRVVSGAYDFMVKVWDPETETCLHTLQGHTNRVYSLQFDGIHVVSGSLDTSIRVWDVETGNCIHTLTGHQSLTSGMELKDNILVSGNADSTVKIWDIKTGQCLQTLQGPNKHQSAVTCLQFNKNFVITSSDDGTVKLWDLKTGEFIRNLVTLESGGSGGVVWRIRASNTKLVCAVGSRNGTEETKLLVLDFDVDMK
Active calls of the source: *.

SMILES	TEAD-YAP block	MITF inh	GPR151 ag	FBW7 act
O=C(NCc1ccccc1)c1ccc2cncc(-c3ccccc3)c2n1	66*	60*	-1	0
O=Cc1c(O)n(-c2ccc(Cl)cc2)c(=O)[nH]c1=O	12	14	0	2.5*
CC(=O)c1cccc(-c2ncc(C(=O)NCCO)s2)c1	2	9	0	0
O=C(N/N=C/c1c[nH]c2ccccc12)/C(=C/c1ccccc1O)NC(=O)c1ccccc1	86*	20	-8	0
Cc1ccc(C(C)C)c(OCCN=Cc2c(O)n(C)c(=O)n(C)c2=O)c1	33*	1	-1	0
Cc1[nH]c2ccc(OC(F)(F)F)cc2c1CCNC(=O)c1cc([N+](=O)[O-])ccc1Cl	66*	6	0	0
CCOC(=O)c1ccccc1NC(=O)n1ncc2cc(Cl)ccc21	-9	-2	0	0
Cc1nc(SCC(=O)c2ccc(C)c(C)c2)n[nH]1	-31	-8	2	0
Cc1ccccc1CNC(=O)CN(c1cc(C(F)(F)F)ccc1Cl)S(C)(=O)=O	-17	3	0	0
Cc1cc(NC(=O)CSc2nc3ccccc3c(=O)[nH]2)no1	55*	2	1	0
COc1ccccc1NC(=O)C1=C(C)NC(SCC(=O)Nc2cccc(Cl)c2)=C(C#N)C1c1ccccc1 (centres undefined)	-8	5	0	0
CNC(=O)c1ccccc1Nc1cc(Nc2ccc(C(=O)N(C)C)cc2C)ncc1C(F)(F)F	73*	-4	0	0
N=C1/C(=C/c2ccc([N+](=O)[O-])o2)C(=O)N=C2SC(c3ccco3)=NN12	7	91*	0	0
O=C(COc1ccc(Cl)cc1)NCCSc1ccccn1	-13	0	1	2.6*
COc1ccc(N2CCN(C(CNS(=O)(=O)c3ccc(OC)c(C)c3)c3ccco3)CC2)cc1 (centres undefined)	6	68*	0	0
CCOC(=O)CN1CCN(c2ccc(-c3cccc(OC)c3)cn2)CC1	71*	3	0	0
Nc1c(C(=O)Nc2ccc(Br)cc2)sc2nc3c(cc12)C(=O)CCC3	-5	-8	1	0
Oc1ccccc1N=Nc1ccccc1O	73*	72*	0	0
COc1cc(CN2CCN(Cc3cccc(C)c3)CC2)cc(OC)c1O	-6	46	0	0
Cc1oc(-c2ccccc2Cl)nc1CS(=O)CC(=O)NCc1ccccn1 (centres undefined)	2	-4	0	1
N/C(=N\OC(=O)/C=C/c1ccccc1Cl)c1ccccn1	74*	-5	-6	0
COc1cccc(NC(=O)c2cnc(N3CCN(c4ncccn4)CC3)c3ccccc23)c1	20	1	-1	0
CC(C)c1nccn1CCC(=O)N1CCCC(c2ccnc3nc(C(F)(F)F)nn23)C1 (centres undefined)	6	7	1	0
CC(C)(C)c1ccc(C(=O)Nc2ncc(S(=O)(=O)c3ccc([N+](=O)[O-])cc3)s2)cc1	1	8	-2	0
CNC(=O)c1ccccc1Nc1cc(NCc2ccccc2)ncc1C(F)(F)F	22	18	1	0
SMILES	TEAD-YAP block	MITF inh	GPR151 ag	FBW7 act
CSCCC(NC(=O)/C(=C\c1cccc([N+](=O)[O-])c1)NC(=O)c1ccccc1)C(=O)O (centres undefined)	-8	20	0	1
COc1cc(NC(=O)c2ccc3nc(-c4ccc(N5CCN(C)CC5)cc4)sc3c2)cc(OC)c1OC	62*	11	-2	0
CC(=O)c1ccc(C(=O)NCCOc2ccccc2)cc1	68*	0	-5	1
c1ccc(Nc2nc(Nc3ccc(N4CCOCC4)cc3)c3ncn(-c4ccsc4)c3n2)cc1	39*	6	3	0
O=C(NCc1cccc(C(F)(F)F)c1)c1csc(Nc2ccc(N3CCOCC3)cc2)n1	51*	22	3	0
CC(=O)Nc1ccc(S(=O)(=O)Nc2ccc(F)c(F)c2)cc1	9	4	0	0
COc1ccc(C)cc1NC(=O)CCSCCC(=O)Nc1cc(C)ccc1OC	33*	1	1	0
O=C(Nc1ccc2c(c1)OCCO2)c1ccc2ccccc2c1	87*	6	-7	0
COc1cc(/C=N/O)ccc1OCc1ccc(C(=O)O)cc1	94*	20	-9	0
CC1C(O)=C(c2nc3ccccc3[nH]2)c2nc(=O)c3ccccc3n21 (centres undefined)	54*	17	-1	-1
CN(C)c1ccc(/C=C/c2ccc(-c3ccccc3)cc2)cc1	-13	-7	0	0
Cc1[nH]ncc1-c1ccc2nc(C3COc4ccccc4C3)[nH]c(=O)c2c1 (centres undefined)	50*	17	-2	1
COc1ccc(Nc2ccn3ncc(-c4cccc5ccccc45)c3n2)cn1	3	-17	0	0
O=C(OC(c1ccccc1)c1nccc2ccccc12)c1ccccc1 (centres undefined)	72*	9	0	0
CCCCOC(=O)C1=C(C)NC(=O)NC1c1cccc(OC)c1 (centres undefined)	-18	19	-2	1
CCOC(=O)c1[nH]c(C)c(C(=O)N(C)C2CCN(C)CC2)c1C	-3	1	1	0
COc1cc(CN2CCCCCC2)c([N+](=O)[O-])cc1OC	1	20	2	0
CCOC(=O)C1CCN(C(=O)c2sc3ncnc(N4CCCCC4)c3c2C)CC1	3	10	-2	0
ClCc1nc2cc3ccccc3cc2[nH]1	40*	-3	0	0
COc1ccc(C(=O)Nn2c(SCC(=O)N3CCN(c4ccccc4)CC3)nc3ccccc3c2=O)cc1	77*	-5	1	0
O=C(O)CCCC(=O)Nc1nc(-c2ccccc2)cs1	5	-13	-2	0
CCc1ccc(NC(=O)CSC2=C(C#N)C(c3ccc(C)o3)C3=C(CCCC3=O)N2)cc1 (centres undefined)	20	2	0	1
N#Cc1ccc(-c2ccccc2)nc1SCc1ccccc1F	43*	-7	2	0
CCOc1ccc(/C=C(/NC(=O)c2ccccc2)C(=O)O)c2ccccc12	-1	9	1	0
O=C(Nc1ccc(O)c(-c2nc3ccccc3s2)c1)c1ccccc1Oc1ccccc1	-1	-7	1	0
SMILES	TEAD-YAP block	MITF inh	GPR151 ag	FBW7 act
Cn1cccc1C(=S)N=P(N1CCOCC1)(N1CCOCC1)C(C)(C)C	-4	13	1	0
Nc1nnnn1/N=C/c1cn(-c2ccccc2)nc1-c1ccccc1	-4	-2	0	0
CCc1c(C)nc2ncnn2c1N1CCCC(C(=O)Nc2nnc(C)s2)C1 (centres undefined)	48*	-1	1	0
Cc1nc2sccn2c1-c1csc(Nc2cccc(O)c2)n1	37*	-7	0	0
O=C1CN(CC(=O)Nc2ccccc2Br)CCN1	0	4	0	0
COc1cccc(NC(=O)N2CCC(O)(c3ccc4c(c3)OCO4)CC2)c1	-12	9	0	0
O=C(CCCn1c(SCc2nc3ccccc3[nH]2)nc2ccsc2c1=O)NCCc1ccccc1	-6	3	-1	0
